# Screens deposited in PubChem by National Center for Advancing Translational Sciences (NCATS).
# This is a sample that favours compounds with a hit; in the whole collection about 11% have one here.
# 3T3 cytotox – Cytotoxic Profiling in NIH 3T3 Cell Line of Diverse Libraries Using Quantitative High-Throughput Screening; hit rate 4.3% among 94,000; NIH 3T3 viability, CellTiter-Glo ATP luminescence, 48-72 h; Potency, µM (series often up to 96.7 µM), inactives show top-dose activity change, negative = cytotoxicity, most hits filed as inhibitors; note: nearly all actives have a fitted effect of over 55% in size
#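 Luminescent ATP readout (CellTiter-Glo, 10 min RT) after 48 or 72 hr compound exposure of NIH 3T3 cells seeded at 400 cells/well in 1536-well format; quantitative HTS.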
# NPR1 antag – Natriuretic polypeptide receptor (hNpr1) antagonism - Primary qHTS | HEK293 hNpr1 GloSensor cGMP, ANP-stimulated luminescence | Potency, µM (top dose mostly 46.3 µM), for the others: at the highest dose activity change, negative = inhibition, most hits filed as inhibitors | Atrial natriuretic peptide receptor 1 (Homo sapiens), P16066 | AID 1347048, 2019 | hit rate 1.6% among 76,000; calls by dose curve; note: nearly all actives have a fitted effect of over 60% in size
#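 Compound pre-incubated 30 min at room temperature on GloSensor-loaded HEK293 cells stably carrying hNpr1 and the pGS-40F cGMP biosensor. Stimulation uses hNppA at 0.1 nM final; luminescence is taken at baseline and 20 min post-agonist.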
# Luciferase inh – Firefly luciferase inhibition profiling of diverse chemical library using quantitative high-throughput screening | Luciferin 4-monooxygenase (Photinus pyralis), P08659 | purified P. pyralis luciferase, luminescence, biochemical | Potency, µM (doses to about 115 µM), most hits filed as inhibitors | hit rate 2.5% among 76,000; note: nearly all actives have a fitted effect of over 65% in size
# Target sequence (P08659 whole entry, looked up): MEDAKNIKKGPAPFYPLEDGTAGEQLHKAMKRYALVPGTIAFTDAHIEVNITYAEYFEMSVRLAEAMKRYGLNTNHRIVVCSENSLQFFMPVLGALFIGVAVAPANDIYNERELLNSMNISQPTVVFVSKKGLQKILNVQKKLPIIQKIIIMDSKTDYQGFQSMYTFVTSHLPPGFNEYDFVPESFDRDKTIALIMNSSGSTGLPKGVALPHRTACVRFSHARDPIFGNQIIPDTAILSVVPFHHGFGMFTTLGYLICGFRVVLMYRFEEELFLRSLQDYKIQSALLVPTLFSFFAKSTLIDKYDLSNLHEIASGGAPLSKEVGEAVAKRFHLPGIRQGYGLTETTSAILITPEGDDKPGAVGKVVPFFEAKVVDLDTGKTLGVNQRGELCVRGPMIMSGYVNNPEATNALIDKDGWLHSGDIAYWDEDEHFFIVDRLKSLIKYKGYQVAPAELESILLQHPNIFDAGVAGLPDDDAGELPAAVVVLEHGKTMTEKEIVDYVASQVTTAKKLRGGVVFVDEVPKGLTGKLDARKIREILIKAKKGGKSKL
#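 Luminescence read by CCD imaging after purified firefly luciferase (10nM final) was added to substrate buffer holding 10uM D-luciferin and 10uM ATP, pH 7.5, pre-dosed with compound.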
# HEK293 tox – Cytotoxic Profiling in HEK 293 Cell Line of Diverse Libraries Using Quantitative High-Throughput Screening. Potency, µM (series often up to 115 µM), for inactives: at the top dose activity change, negative = cytotoxicity, usual class: inhibitors. AID 1345083, 2018. hit rate 6.6% among 94,000. HEK 293 viability, ATP luminescence (CellTiter-Glo), 48-72 h; note: nearly all actives have a fitted effect of over 60% in size
#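 HEK 293 seeded at 250 cells/well receive compound via pintool. After 48 or 72 hr at 37 degree Celsius, 5% CO2 and 95% humidity, CellTiter-Glo is dispensed and luminescence read following 10 min at room temperature.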
# Starred values were filed as active, the others as inactive; i = inactive; ? = inconclusive; . = no result given; [ ] = remark or other dose. Unless noted, calls come from the whole dose curve; as a rule, active = well fitted curve in the direction sought with a large enough effect; inconclusive = small, poorly fitted or top-dose-only effect, or another doubt; inactive = no such curve, though single readings can be large; an effect the other way counts as inactive or inconclusive. % is set by controls: 0 for no effect and ±100 for the full control effect; potency is the fitted concentration of half-maximal effect.
SMILES,3T3 cytotox,NPR1 antag,Luciferase inh,HEK293 tox
COc1ccc(F)cc1-c1cccc(C(=O)NCCNC(=O)c2cccc(Cl)c2)c1,?,.,.,20µM*
O=C1c2c(nc(COc3ccc(F)cc3F)n2Cc2ccccc2)NCCN1CCOc1ccccc1,?,?,i,45µM*
Cc1cc(C)cc(-c2ccc(CN3CCCC3C(=O)NCC3CC3)cc2)c1 (stereo unspecified),40µM*,.,.,40µM*
CCN1C(=O)C2(CCN(S(=O)(=O)c3ccc(C(F)(F)F)cc3)CC2)c2ccccc21,-11%,-1%,i,32µM*
COC[C@@H]1CN(C(=O)c2ccc(C)nc2)C[C@H]1c1ccccn1,-17%,.,.,i
Cc1ccc(C(=O)N2CCCN(c3cc(-c4ccc(C)c(C)c4)[nH]n3)CC2)cc1C,?,-11%,i,35µM*
Cc1ccsc1CN1CCC2(CC1)CC(CC(=O)NCc1ccncc1)CCO2 (stereo unspecified),-9%,4%,i,-4%
O=C(c1ccc(F)cc1)N1CCC2(CC1)CC(c1cccc(C(F)(F)F)c1)=NO2,?,-24%,i,?
COc1ccc(C(=O)N2CCCC(n3cc(-c4nc(-c5ccccc5)no4)nn3)C2)cc1F (stereo unspecified),?,?,?,20µM*
COc1ncccc1-c1cc2c(nc1-c1ccccc1)nc(C(=O)NCCN(C)C)n2C,?,-15%[70.6 µM],i,?
COc1ccc(-c2ccc(C(=O)N3CCN(C(=O)c4ccc(Cl)nc4)CC3)cc2)nn1,-15%,.,.,-4%
Oc1ccc(CCC2CCCCN2Cc2nc(Cc3cccc(F)c3)no2)cc1 (stereo unspecified),?,-7%,i,22µM*
CSc1ccc(-c2cccc(CN)c2)cc1,25µM*,.,.,?
Cc1cc(F)ccc1OC1CN(Cc2ccc(N(C)C)cc2)C1,?,0%[70.6 µM],i,79µM*
Cc1ccccc1-c1cnc2[nH]cc(CC(=O)Nc3ccccc3)c2c1,40µM*,?,i,?
Cc1nn(-c2ccc(F)cc2)c(Oc2ccc(F)cc2F)c1CCC(=O)N(C)C(C)C,?,-18%,i,40µM*
CC(=O)N[C@H]1C[C@@H](Cc2cc(CN3CCCCC3)on2)C1(C)C,?,-2%[70.6 µM],i,-21%[172 µM]
COc1cccc(Cn2c(=O)c(-c3noc(C)n3)c3n(c2=O)CCCCC3)c1,-15%,-18%,i,-2%
Cc1nn(-c2ccc(C(F)(F)F)cc2)c(C)c1[C@@H]1C=C[C@@H](NC(=O)Nc2ccccc2)C1,32µM*,?,13µM*,50µM*
O=C(CNC(=O)c1ccc(-c2cccc(C(F)(F)F)c2)cc1)NCCc1ccc(Cl)cc1,-2%,.,.,-17%
Cc1ccc(-c2noc([C@@H]3C[C@@H](O)CN3Cc3ccc(C(=O)O)cc3)n2)cc1F,1%[138 µM],-3%[70.6 µM],50µM*,-11%[172 µM]
COc1ncc(-c2cc(C(=O)NCc3cccnc3)c3c(c2)N(C)CCO3)cn1,45µM*,-6%[70.6 µM],i,-12%[172 µM]
O=C(Nc1ccc2ncnc(N3CCCCC3)c2c1)c1ccccc1Cl,?,-16%,i,?
O=C(N[C@H]1CCN2C(=O)c3cc(-c4ccccc4F)ccc3NC(=O)[C@@H]2C1)c1ccc(F)c(Cl)c1,10µM*,?,i,10µM*
COc1ccc(-c2noc([C@@H]3Cc4nc[nH]c4CN3C(=O)Nc3ccc(C)cc3)n2)cc1,?,?,18µM*,?
O=C(N1CCCC(n2cc(-c3nc(-c4ccccc4)no3)nn2)C1)C1(c2ccccc2)CC1 (stereo unspecified),?,14µM*,?,45µM*
COC[C@H]1CCCN1Cc1nc(C2(O)CCN(Cc3ccccc3O)CC2)cs1,?,3%[70.6 µM],i,?
Cc1nc([C@H]2CCN(Cc3ccc(C)c(C)c3)C[C@H]2NC(=O)C2CC2)n[nH]1,?,-1%,i,-23%
Cc1ccccc1C(=O)NC1CCN(CCn2nc3n(c2=O)CCCC3)C1 (stereo unspecified),-10%,.,.,i
